The campaign covered roughly 2,100 compounds. About 590 (28%) were called active. Inconclusive results (about 42%) are left out. This is one part of the list. Values without a mark were called inactive. The call rests on the fitted dose curve; in most records, active means well fitted inhibition curve with a large enough effect; inconclusive means small, poorly fitted or top-dose-only effect; inactive means flat fitted curve, though single readings scatter.
Potency means the concentration at half of the fitted maximal effect.

Sequence of DNA dC->dU-editing enzyme APOBEC-3F (Homo sapiens) (Q8IUX4 whole entry, looked up): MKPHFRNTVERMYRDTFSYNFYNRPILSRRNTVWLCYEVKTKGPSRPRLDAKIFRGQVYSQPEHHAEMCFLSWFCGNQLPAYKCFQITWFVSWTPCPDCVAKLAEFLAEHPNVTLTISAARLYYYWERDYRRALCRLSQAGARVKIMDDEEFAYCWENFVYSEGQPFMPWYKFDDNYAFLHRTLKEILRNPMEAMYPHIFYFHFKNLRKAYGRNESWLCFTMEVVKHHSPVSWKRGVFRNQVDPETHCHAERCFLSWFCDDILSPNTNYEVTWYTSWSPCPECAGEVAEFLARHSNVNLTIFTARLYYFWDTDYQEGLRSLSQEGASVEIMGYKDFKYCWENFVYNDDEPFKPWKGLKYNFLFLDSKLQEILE

The assay concerns the target DNA dC->dU-editing enzyme APOBEC-3F (Homo sapiens) (UniProt Q8IUX4). The assay is described as follows: qHTS for inhibitors of Vif-A3F interactions: Cherry picks. Further: nearly all actives have a fitted effect of over 70% in size.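 On max response: % of control where 0% means no effect; active compounds raise eYFP fluorescence by blocking Vif-driven A3F loss.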 To be noted: HeLa A3F-eYFP + Vif (tagged APOBEC3F with the HIV-1 protein that degrades it), eYFP fluorescence, 24 h. The gist of the method: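 HeLa cells stably expressing A3F-eYFP plus Vif, cultured overnight, then exposed to compounds at several concentrations for 24 h at 37 deg C. Reduced Vif-driven degradation read as rising eYFP fluorescence (488 nm ex/500-530 nm em) by laser-scanning cytometry; MG132 as positive control.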
In general terms: qHTS replaces the single test concentration by a dilution series.
As to `CCOC(=O)c1c(C)oc2ccc(N(C(=O)c3ccncc3)S(=O)(=O)c3ccc(Br)cc3)cc12`, the max response is -14.4%. Turning to `CCN(CC)c1ccc(/C=C/c2ccncc2)cc1`, the Potency was 4.11 µM (active).

As for `CN1/C(=C\C=C2/SC(=S)N(CC(=O)O)C2=O)C(C)(C)c2ccccc21`, the max response is -6.86%. With `O=C(Cn1ncc(Cl)c(Cl)c1=O)N1CCN(S(=O)(=O)c2ccc3ccccc3c2)CC1`, the max response is -29%. With `Cc1cc(/C=C2\SC(=S)N(C)C2=O)c(C)n1-c1ccccc1O`, the Potency is 20.6 µM (active).

`CC(=O)Nc1ccc(S(=O)(=O)Nc2nc3ccccc3nc2Sc2nncn2C)cc1`: the max response is -12.8%. For `COc1cccc(C(=O)c2sc3nc(-c4ccccc4)cc(C(F)(F)F)c3c2N)c1`, the Potency is 1.46 µM (active). In the case of `CCCN(C(=O)CSc1n[nH]c(-c2ccc(OC)cc2)n1)c1c(N)n(Cc2ccccc2)c(=O)[nH]c1=O`, the max response was -13.7%. As for `CC(C)(C)NCC(=Cc1ccccc1)C(=O)c1ccccc1`, the max response was 10%. In the case of `CCOc1ccc(NC(=O)Cn2c(=O)n(Cc3ccc(C(=O)NCc4ccc(C)cc4)cc3)c(=O)c3ccccc32)cc1`, the Potency was 11.6 µM (active). Take `Cc1nn(-c2ccc(F)cc2)c(Cl)c1/C=C1\C(=O)Nc2ccccc21`: the max response is -19.4%. Turning to `Cc1cc(/C=N/NC(=O)c2cc3ccccc3o2)c(C)n1C`, the max response is -15.8%. The same measure, in the same setting: in the case of `COc1cc(/C=C2/CC/C(=C/c3ccc(O)c(OC)c3)C2=O)ccc1O` it was -11.3%; in that of `CCOC(=O)c1cc(-c2ccccc2C)n(CC2CC(c3ccc(OC)cc3)=NO2)n1` (stereo not drawn), 6%. In the case of `N#CCC(=O)N/N=C/c1ccc(N2N=C(c3ccccc3)CC2c2ccccc2)cc1` (stereo not drawn), the Potency was 18.4 µM (active).

For `COc1ccc(C(=O)NC(=S)NCc2cccnc2)cc1Cl`, the max response is -3.18%. With `O=C(NCC1CCCO1)c1nn2c(C(F)(F)F)cc(-c3cc(Br)cs3)nc2c1Br` (stereo not drawn), the Potency is 11.6 µM (active). On the same count and under the same terms, in the case of `Cc1ccc(CNC(=O)c2cccc3c2C(=O)c2ccc(N4CCC(C)CC4)cc2S3(=O)=O)cc1` it was 16.4 µM (active). On to `Cc1cc(N2CCN(C)CC2)ccc1NC(=O)c1c2c(nc3ccccc13)CCN(Cc1ccccc1)C2`, for which the max response was -29.2%. Take `Cc1ccc(Cc2c(C3CCCCC3)nc3ccc(C)cn23)cc1`: the max response was -5.74%. As to `CCNc1ccc(Br)cc(C(=O)/C=C/c2ccc3c(c2)OCO3)c1=O`, the Potency was 18.4 µM (active). Take `CCCN1CCc2c(sc(NC(=O)c3ccc(S(=O)(=O)N(C)c4ccccc4)cc3)c2C(N)=O)C1`: the Potency is 20.6 µM (active). Turning to `Cc1ccc(N2C(=O)c3cccc4c(N5CCN(C)CC5)ccc(c34)C2=O)c2cccnc12`, the Potency was 17.7 µM (active). On to `CCc1cccc2cc3c(N)c(C(=O)Nc4ccc(S(=O)(=O)N5CCCC5)cc4)sc3nc12`, for which the Potency was 2.8 µM (active).

For the compound `Cc1ccccc1OCC(=O)N/N=C/c1ccc(N(C)C)cc1`, the max response is -27.7%. For the compound `Nc1ccc2nc(-c3ccccc3)c(-c3ccccc3)nc2c1`, the max response is -17.1%. On to `S=C(NCc1ccco1)Nc1ccc(Cl)cn1`, for which the max response is -0.0392%.

Turning to `Nc1ccc(/C=C/c2cc(Cl)nc3ccccc23)cc1`, the Potency is 18.4 µM (active).

On to `CN1C(=O)N(C)c2ccc(C=O)c3cccc1c23`, for which the max response is -1.54%. For the compound `CCN(CC)S(=O)(=O)c1cc([N+](=O)[O-])ccc1N=Nc1c(O)[nH]c2ccccc12`, the Potency is 16.4 µM (active). In the case of `CCn1c(/C=C/c2ccc([N+](=O)[O-])o2)nc2ccccc2c1=O`, the Potency is 3.26 µM (active).

For `COCCNC(=S)NN=C1CCCCCC1`, the max response was 2.16%.

In the case of `CCNC(=S)N/N=C(\C)c1ccc(N2CCOCC2)cc1`, the max response is -0.726%.

As for `Cc1cccc2cc3c(N)c(C(=O)N4CCCc5ccccc54)sc3nc12`, the Potency is 9.2 µM (active).

In the case of `COc1ccccc1N=C1NC(=O)/C(=C/c2ccc(N(C)C)cc2)S1`, the Potency was 4.11 µM (active). Still for that read-out and setting: under `CCN(CC)c1ccc2cc(-c3nc4ccccc4n3C)c(=O)oc2c1` stands 4.11 µM (active); under `Cc1cccc2cc3c(N)c(C(=O)Nc4ccc(N5CCOCC5)cc4)sc3nc12`, 11.2 µM (active).

As for `C[C@@H]1O[C@@H](O[C@@H]2C(=O)c3c(O)cc(O)cc3O[C@H]2c2ccc(O)c(O)c2)[C@H](O)[C@H](O)[C@H]1O`, the max response was 2.1%. Regarding `COc1ccc2c(C)cc(SCC#N)nc2c1`, the Potency is 20.6 µM (active). Same read-out and setting: under `O=C1COc2ccc(C(=O)CSc3nc4ccccc4c(=O)n3-c3ccc(Cl)c(Cl)c3)cc2N1` stands 18.4 µM (active). With `CC(=O)Nc1ccc(NC(=O)C/C(C)=N/NC(N)=S)cc1`, the max response is 0.646%. Consider `O=C(CSc1n[nH]c(-c2ccccn2)n1)Nc1ccc(Cl)cc1`, for which the max response was 0.972%. As to `CCN(CC)c1ccc(C=NNc2ccc([N+](=O)[O-])cn2)cc1`, the max response was -25.4%.

On to `O=C(NCc1ccccc1C(F)(F)F)c1cccc2c1C(=O)c1ccc(N3CCC(N4CCCCC4)CC3)cc1S2(=O)=O`, for which the Potency was 16.4 µM (active). With `CCSc1nnc(-c2sc3nnc(-c4ccccc4)c(-c4ccccc4)c3c2N)o1`, the Potency was 16.4 µM (active). Consider `COc1cccc(NC(=O)c2oc3ccc(S(=O)(=O)N4CCC5(CC4)OCCO5)cc3c2C)c1`, for which the max response is -28.1%. `Oc1ccc(-c2nc(-c3ccc(O)c(O)c3)cs2)cc1`: the Potency is 4.44 µM (active). With `CCc1ccc(N=Nc2ccc(O)c3[nH]cnc23)cc1`, the Potency is 13 µM (active).

On to `CCCNc1c(F)c(F)c2c(C)c3ccccc3nc2c1F`, for which the Potency is 14 µM (active).

Turning to `CCOC(=O)c1cc(-c2ccccc2)sc1NC(=S)Nc1cc(C)ccn1`, the Potency was 8.2 µM (active). With `Cc1ccc(Nc2nc(-c3cccnc3)nc3ccccc23)cc1`, the max response was -12.4%.

Consider `N#CC(=Cc1ccccn1)c1nc(-c2ccc(Cl)cc2)cs1`, for which the Potency is 15.8 µM (active).

As for `COCCCN(C(C)=O)c1nc(-c2ccc(OC)cc2)cs1`, the max response is -29.1%.

Consider `Cn1c(/C=C/c2ccc([N+](=O)[O-])o2)nc2ccccc2c1=O`, for which the Potency was 16.4 µM (active). On to `CCOC(=O)c1cc2n(c1/N=C/N(C)C)-c1ccccc1C2=O`, for which the Potency is 18.4 µM (active). As to `CCN(CC)c1nc(C)c(C(=S)Nc2cc([N+](=O)[O-])ccc2Cl)s1`, the max response was -3.83%. In the case of `O=[N+]([O-])c1cc(Cl)c2cccnc2c1O`, the max response was 3.56%. Still for that read-out and setting: in the case of `Cc1ccc(NC(=O)Cc2ccc(-n3cccc3)cc2)c(C)c1` it was -1.25%.

For the origin of these results see PubChem BioAssay AID651814 (National Center for Advancing Translational Sciences (NCATS), 2012).
